# Laboratory results as given in ChEMBL document CHEMBL3988442, “University of Dundee, Small-Polar-MMV Screening Library” (2021).
# Experiments:
# [1] = molecular target: T1, Aspartate--tRNA(Asp/Asn) ligase (Mycobacterium tuberculosis (strain ATCC 25618 / H37Rv)) (UniProt P9WFW3); test: Assay for Asp RNA synthetase-1 from Mycobacterium tuberculosis; assay type: functional; design: scale not given: direction of the effect not stated beside the values; conditions: 30 µM; also: in the data most compounds retested in dose-response had high values
# T1 sequence (whole entry): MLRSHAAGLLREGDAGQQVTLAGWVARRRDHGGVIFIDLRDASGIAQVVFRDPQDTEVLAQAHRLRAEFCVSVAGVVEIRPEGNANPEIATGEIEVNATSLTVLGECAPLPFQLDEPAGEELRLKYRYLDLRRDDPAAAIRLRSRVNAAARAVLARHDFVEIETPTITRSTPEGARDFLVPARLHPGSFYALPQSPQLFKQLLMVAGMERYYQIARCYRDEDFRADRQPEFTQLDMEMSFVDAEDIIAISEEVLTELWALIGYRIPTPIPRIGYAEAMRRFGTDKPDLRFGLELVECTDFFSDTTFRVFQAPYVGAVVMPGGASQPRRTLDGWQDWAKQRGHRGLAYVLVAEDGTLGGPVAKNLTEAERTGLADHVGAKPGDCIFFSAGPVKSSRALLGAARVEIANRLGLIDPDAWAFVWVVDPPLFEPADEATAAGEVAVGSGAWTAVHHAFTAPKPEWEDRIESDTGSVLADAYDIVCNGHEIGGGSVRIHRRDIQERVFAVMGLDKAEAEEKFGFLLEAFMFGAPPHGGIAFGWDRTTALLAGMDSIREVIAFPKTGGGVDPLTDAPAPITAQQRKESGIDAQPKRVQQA
# [2] = molecular target: Shiga toxin 2 (Escherichia coli O157:H7) (UniProt P09385+P09386); test: E. coli 0.157:H7 Shiga Toxin SOP - stx2 screening assay; assay type: functional; design: scale not given: direction of the effect not stated beside the values; conditions: 30 µM
structure (smiles),measurement,setting,value
CN1CCN(C(=O)c2cncc(CC3CCCN(C)C3)c2)CC1 (centres undefined),Percent Effect,[1],-1.68%
same,Percent Effect,[2],-19.2%
Cc1cc(CN(C)C(=O)c2ccc(Cl)c(S(C)(=O)=O)c2)no1,Percent Effect,[1],-2.25%
same,Percent Effect,[2],-3.87%
CCn1cc(N2Cc3nc(N)ncc3C2=O)cn1,Percent Effect,[1],-7.32%
same,Percent Effect,[2],-36.6%
CCc1nc(CC(=O)N2CCCC2Cn2cccn2)cs1 (centres undefined),Percent Effect,[1],0.426%
same,Percent Effect,[2],10.2%
CCc1nccn1C1CCCN(C(=O)Cc2n[nH]c3ccccc23)C1 (centres undefined),Percent Effect,[1],0.83%
same,Percent Effect,[2],13.1%
COc1ccc(Cl)cc1NCC(=O)NCCNc1cnccn1,Percent Effect,[1],-0.88%
same,Percent Effect,[2],25.1%
O=C(C1=CC2(CCNCC2)c2ccccc21)N1CCCC1,Percent Effect,[1],3.17%
same,Percent Effect,[2],-0.391%
Cc1cc(C)c(CNC(=O)N2CCCC2c2cccn2C)c(=O)[nH]1 (centres undefined),Percent Effect,[1],-3.71%
same,Percent Effect,[2],-31.2%
CC(C)n1[nH]c(=O)c2c1NC(=O)CC2c1ccc2ncccc2c1 (centres undefined),Percent Effect,[1],-3.5%
same,Percent Effect,[2],-15.3%
Cc1cc(CN2CCOCS2(=O)=O)ccc1F,Percent Effect,[1],1.64%
same,Percent Effect,[2],3.93%
CC1=Nc2c(c(=O)[nH]n2C(C)C)C(c2ccc(F)c(F)c2)S1 (centres undefined),Percent Effect,[1],1.86%
same,Percent Effect,[2],22.2%
Cc1cc(CN2CCCC(C)(CO)C2)ccc1F (centres undefined),Percent Effect,[1],-3.62%
same,Percent Effect,[2],14.3%
